Test results: ChEMBL document CHEMBL1961873, “Compounds: GSK PKIS; Assays: Nanosyn kinase panel” (2012)

Assays:
[1] = target: CDK3/Cyclin E (Homo sapiens) (UniProt P24864+Q00526); conditions: at 1 µM;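 also: each figure is a mean percent inhibition of the CDK3/cyclin E complex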
[2] = target: Cyclin-dependent kinase 4 (Homo sapiens) (UniProt P11802); conditions: at 0.1 µM
[3] = target: Cyclin-dependent kinase 4 (Homo sapiens) (UniProt P11802); conditions: at 1 µM
[4] = target: Cyclin-dependent kinase 5 (Homo sapiens) (UniProt Q00535); conditions: at 0.1 µM
Chain of Cyclin-dependent kinase 5 (Homo sapiens) (Q00535 whole entry, looked up): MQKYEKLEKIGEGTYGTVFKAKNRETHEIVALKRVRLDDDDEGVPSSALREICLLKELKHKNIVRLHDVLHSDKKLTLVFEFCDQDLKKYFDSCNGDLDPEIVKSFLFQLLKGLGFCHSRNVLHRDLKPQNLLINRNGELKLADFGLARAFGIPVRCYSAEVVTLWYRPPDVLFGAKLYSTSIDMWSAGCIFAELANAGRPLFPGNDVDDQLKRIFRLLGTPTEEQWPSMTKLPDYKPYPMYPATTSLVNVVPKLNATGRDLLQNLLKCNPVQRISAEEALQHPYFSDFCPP

[5] = target: Cyclin-dependent kinase 5 (Homo sapiens) (UniProt Q00535); conditions: at 1 µM
[6] = target: Cyclin-dependent kinase 6 (Homo sapiens) (UniProt Q00534); conditions: at 0.1 µM
Chain of Cyclin-dependent kinase 6 (Homo sapiens) (Q00534 whole entry): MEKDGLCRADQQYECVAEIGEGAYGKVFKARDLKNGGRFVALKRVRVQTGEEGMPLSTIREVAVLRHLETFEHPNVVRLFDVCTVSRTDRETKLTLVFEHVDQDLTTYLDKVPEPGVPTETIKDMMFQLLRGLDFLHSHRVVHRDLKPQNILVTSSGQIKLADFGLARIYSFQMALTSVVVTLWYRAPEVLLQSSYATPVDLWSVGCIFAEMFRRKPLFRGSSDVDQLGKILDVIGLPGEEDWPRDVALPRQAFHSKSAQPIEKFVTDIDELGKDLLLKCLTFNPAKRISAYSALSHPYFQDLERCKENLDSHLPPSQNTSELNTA

[7] = target: Cyclin-dependent kinase 6 (Homo sapiens) (UniProt Q00534); conditions: at 1 µM
[8] = target: Dual specificity protein kinase CLK2 (Homo sapiens) (UniProt P49760); conditions: at 0.1 µM
Chain of Dual specificity protein kinase CLK2 (Homo sapiens) (P49760 whole entry, looked up): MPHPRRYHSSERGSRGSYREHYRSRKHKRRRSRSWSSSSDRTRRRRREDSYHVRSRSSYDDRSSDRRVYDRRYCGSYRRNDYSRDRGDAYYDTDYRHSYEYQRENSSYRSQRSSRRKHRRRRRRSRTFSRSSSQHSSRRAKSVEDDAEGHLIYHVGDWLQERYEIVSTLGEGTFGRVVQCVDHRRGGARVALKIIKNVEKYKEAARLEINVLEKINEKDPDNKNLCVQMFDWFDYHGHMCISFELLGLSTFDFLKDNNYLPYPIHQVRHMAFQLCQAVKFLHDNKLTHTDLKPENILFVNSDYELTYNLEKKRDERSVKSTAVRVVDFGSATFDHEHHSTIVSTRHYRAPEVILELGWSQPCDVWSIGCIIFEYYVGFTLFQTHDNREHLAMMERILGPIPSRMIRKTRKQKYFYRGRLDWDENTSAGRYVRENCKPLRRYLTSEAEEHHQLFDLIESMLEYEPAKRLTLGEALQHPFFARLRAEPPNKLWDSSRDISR

[9] = target: Dual specificity protein kinase CLK2 (Homo sapiens) (UniProt P49760); conditions: at 1 µM
[10] = target: Dual specificity protein kinase CLK3 (Homo sapiens) (UniProt P49761); conditions: at 0.1 µM
Chain of Dual specificity protein kinase CLK3 (Homo sapiens) (P49761 whole entry, looked up): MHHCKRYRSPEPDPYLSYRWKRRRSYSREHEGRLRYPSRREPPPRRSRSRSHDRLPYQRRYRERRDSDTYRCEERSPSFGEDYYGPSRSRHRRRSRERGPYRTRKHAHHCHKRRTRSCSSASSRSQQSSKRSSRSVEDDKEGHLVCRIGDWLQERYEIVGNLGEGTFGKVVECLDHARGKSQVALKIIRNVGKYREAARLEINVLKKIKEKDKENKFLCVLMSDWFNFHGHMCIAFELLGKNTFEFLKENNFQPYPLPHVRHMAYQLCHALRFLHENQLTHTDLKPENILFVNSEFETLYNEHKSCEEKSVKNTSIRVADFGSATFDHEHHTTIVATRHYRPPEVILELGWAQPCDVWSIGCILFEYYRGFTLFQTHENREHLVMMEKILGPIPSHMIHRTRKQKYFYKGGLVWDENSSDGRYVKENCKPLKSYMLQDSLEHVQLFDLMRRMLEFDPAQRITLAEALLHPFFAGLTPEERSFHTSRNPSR

[11] = target: Dual specificity protein kinase CLK3 (Homo sapiens) (UniProt P49761); conditions: at 1 µM
[12] = target: Dual specificity tyrosine-phosphorylation-regulated kinase 1A (Homo sapiens) (UniProt Q13627); conditions: at 0.1 µM
[13] = target: Dual specificity tyrosine-phosphorylation-regulated kinase 1A (Homo sapiens) (UniProt Q13627); conditions: at 1 µM
[14] = target: Dual specificity tyrosine-phosphorylation-regulated kinase 1B (Homo sapiens) (UniProt Q9Y463); conditions: at 0.1 µM
Chain of Dual specificity tyrosine-phosphorylation-regulated kinase 1B (Homo sapiens) (Q9Y463 whole entry, looked up): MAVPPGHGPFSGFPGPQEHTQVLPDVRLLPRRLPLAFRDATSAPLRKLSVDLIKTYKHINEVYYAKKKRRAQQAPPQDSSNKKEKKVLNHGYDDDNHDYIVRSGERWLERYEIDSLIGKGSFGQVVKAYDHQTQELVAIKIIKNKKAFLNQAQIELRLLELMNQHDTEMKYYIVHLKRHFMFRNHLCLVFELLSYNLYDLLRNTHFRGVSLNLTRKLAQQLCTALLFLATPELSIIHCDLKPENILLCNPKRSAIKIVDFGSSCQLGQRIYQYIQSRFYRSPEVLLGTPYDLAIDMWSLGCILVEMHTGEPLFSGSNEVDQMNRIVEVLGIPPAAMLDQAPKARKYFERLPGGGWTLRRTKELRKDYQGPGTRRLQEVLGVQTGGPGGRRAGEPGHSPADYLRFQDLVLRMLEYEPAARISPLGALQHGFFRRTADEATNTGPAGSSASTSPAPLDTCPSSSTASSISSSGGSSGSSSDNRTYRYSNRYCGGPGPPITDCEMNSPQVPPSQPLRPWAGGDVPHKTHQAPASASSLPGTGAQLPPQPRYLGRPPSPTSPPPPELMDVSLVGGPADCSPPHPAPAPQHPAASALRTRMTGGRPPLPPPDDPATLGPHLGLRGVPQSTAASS

[15] = target: Dual specificity tyrosine-phosphorylation-regulated kinase 1B (Homo sapiens) (UniProt Q9Y463); conditions: at 1 µM
[16] = target: T1, Dual specificity tyrosine-phosphorylation-regulated kinase 2 (Homo sapiens) (UniProt Q92630); conditions: at 0.1 µM
T1 sequence (whole entry): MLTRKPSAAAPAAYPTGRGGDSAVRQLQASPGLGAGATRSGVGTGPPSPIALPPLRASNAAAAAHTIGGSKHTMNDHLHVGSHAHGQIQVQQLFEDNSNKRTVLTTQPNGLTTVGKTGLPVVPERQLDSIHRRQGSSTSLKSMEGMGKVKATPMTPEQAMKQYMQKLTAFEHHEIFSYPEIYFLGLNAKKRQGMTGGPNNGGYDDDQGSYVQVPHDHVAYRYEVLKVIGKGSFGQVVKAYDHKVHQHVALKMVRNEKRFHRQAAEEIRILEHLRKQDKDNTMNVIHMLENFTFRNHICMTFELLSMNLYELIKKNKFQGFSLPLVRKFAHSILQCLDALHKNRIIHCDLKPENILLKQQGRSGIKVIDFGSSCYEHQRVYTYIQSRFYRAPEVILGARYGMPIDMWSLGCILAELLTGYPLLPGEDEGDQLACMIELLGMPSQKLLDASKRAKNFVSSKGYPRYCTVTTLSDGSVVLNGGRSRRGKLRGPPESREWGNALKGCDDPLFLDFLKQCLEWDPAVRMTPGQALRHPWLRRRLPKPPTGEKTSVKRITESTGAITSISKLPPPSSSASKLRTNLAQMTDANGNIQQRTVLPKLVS

[17] = target: T1, Dual specificity tyrosine-phosphorylation-regulated kinase 2 (Homo sapiens); conditions: at 1 µM
[18] = target: Glycogen synthase kinase-3 alpha (Homo sapiens) (UniProt P49840); conditions: at 0.1 µM
Chain of Glycogen synthase kinase-3 alpha (Homo sapiens) (P49840 2-483 limits assumed): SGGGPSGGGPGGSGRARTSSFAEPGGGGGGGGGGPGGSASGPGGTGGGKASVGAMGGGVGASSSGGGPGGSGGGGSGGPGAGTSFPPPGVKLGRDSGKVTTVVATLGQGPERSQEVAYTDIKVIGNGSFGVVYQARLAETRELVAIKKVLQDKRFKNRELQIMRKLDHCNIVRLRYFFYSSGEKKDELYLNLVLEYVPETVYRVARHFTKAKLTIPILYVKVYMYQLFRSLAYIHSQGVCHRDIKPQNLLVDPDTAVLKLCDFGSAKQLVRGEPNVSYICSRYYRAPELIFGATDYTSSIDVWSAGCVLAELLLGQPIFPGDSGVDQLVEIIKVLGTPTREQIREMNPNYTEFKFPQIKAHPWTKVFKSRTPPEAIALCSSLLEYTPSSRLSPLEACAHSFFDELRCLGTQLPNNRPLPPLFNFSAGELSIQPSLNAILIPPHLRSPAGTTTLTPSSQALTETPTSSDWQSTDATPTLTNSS

[19] = target: Glycogen synthase kinase-3 alpha (Homo sapiens) (UniProt P49840); conditions: at 1 µM
[20] = target: Glycogen synthase kinase-3 beta (Homo sapiens) (UniProt P49841); conditions: at 0.1 µM;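 also: values are mean percent inhibition of GSK3B activity, from the GSK Published Kinase Inhibitor Set (PKIS) screening dataset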
Chain of Glycogen synthase kinase-3 beta (Homo sapiens) (P49841 whole entry, looked up): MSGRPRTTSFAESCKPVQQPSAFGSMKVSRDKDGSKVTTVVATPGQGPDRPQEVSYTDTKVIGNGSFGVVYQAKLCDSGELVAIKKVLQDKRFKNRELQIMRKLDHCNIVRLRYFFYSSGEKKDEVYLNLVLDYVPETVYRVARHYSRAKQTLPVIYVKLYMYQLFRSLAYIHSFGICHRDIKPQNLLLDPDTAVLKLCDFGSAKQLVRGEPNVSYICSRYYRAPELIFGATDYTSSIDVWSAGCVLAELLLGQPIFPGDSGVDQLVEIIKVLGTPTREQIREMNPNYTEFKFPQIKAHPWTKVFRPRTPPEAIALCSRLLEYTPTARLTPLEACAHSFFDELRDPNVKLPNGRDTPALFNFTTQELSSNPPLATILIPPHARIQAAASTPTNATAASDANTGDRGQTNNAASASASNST

Chain of CDK3/Cyclin E (Homo sapiens) (P24864 whole entry, looked up): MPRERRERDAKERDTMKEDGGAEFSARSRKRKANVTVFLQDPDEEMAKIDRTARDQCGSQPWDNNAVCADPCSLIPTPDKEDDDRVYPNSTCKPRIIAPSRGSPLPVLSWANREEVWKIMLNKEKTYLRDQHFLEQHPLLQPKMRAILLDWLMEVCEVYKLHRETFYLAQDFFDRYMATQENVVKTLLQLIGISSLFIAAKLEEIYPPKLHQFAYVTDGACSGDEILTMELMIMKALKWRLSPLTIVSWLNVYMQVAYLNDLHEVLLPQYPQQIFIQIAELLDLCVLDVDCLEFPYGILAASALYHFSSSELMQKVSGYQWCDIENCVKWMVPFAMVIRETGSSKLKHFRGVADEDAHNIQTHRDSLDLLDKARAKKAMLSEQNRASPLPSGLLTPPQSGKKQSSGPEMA
Chain of CDK3/Cyclin E (Homo sapiens) (Q00526 whole entry, looked up): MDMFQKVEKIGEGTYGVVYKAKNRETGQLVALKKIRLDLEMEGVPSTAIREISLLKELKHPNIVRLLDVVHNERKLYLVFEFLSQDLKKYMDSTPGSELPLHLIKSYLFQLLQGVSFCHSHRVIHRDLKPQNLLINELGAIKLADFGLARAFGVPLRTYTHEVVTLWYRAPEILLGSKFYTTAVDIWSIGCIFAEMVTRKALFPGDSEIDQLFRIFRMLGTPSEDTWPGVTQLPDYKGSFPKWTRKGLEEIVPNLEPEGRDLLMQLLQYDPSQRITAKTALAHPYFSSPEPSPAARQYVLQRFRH
Chain of Cyclin-dependent kinase 4 (Homo sapiens) (P11802 whole entry): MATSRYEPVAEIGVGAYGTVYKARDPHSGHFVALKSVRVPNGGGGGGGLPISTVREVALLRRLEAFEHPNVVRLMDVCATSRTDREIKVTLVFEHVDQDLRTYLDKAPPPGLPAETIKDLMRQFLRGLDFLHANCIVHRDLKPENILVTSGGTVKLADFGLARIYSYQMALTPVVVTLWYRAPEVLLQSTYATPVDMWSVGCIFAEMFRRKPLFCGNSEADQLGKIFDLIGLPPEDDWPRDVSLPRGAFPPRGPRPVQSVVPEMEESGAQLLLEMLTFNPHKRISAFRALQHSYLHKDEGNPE

Compound	inhibition [1]	inhibition [2]	inhibition [3]	inhibition [4]	inhibition [5]	inhibition [6]	inhibition [7]	inhibition [8]	inhibition [9]	inhibition [10]	inhibition [11]	inhibition [12]	inhibition [13]	inhibition [14]	inhibition [15]	inhibition [16]	inhibition [17]	inhibition [18]	inhibition [19]	inhibition [20]
CCCN1CCC=C(c2ccc(Nc3nc(Nc4ccccc4C(N)=O)c4cc[nH]c4n3)c(C)c2)C1	4.3%	4.35%	10.9%	1.88%	9.85%	0.69%	5.64%	38.2%	88.9%	-0.17%	6.97%	56.2%	92.3%	39.5%	71.1%	8.53%	44.2%	5.89%	28.1%	3.05%
COc1ccc(-c2nn3ncccc3c2-c2ccnc(Nc3ccc(Cl)c(C(F)(F)F)c3)n2)cc1	-0.57%	1.13%	2.09%	0.45%	0.19%	0.68%	1.73%	0.95%	1.59%	1.77%	0.49%	-0.17%	2.05%	-1.42%	0.89%	1.06%	1.84%	2.46%	3.98%	1.3%
COC(=O)Nc1nc2cc(Oc3ccc(NC(=O)Nc4cccc(C(=O)O)c4)cc3)ccc2[nH]1	-0.13%	-1.05%	2.01%	-1.87%	-0.58%	4.45%	2.67%	2.17%	0.77%	-3.22%	0.74%	-4.02%	-1.76%	-3.44%	-1.48%	0.41%	-0.17%	-2.54%	1.82%	-2.48%
COc1ccc2cc(-c3c(-c4ccncc4)nc(-c4ccc([S+](C)[O-])cc4)n3C)ccc2c1 (stereo unspecified)	-0.42%	2.74%	2.79%	0.96%	1.53%	-3.35%	-1.41%	0.22%	1.33%	0.91%	0.67%	0.49%	3.52%	-0.23%	0.37%	3.31%	1.71%	4.07%	11.5%	2.47%
O=C1NC(=O)C(N2CCc3ccccc32)=C1c1ccc(Cl)cc1	0.23%	3.68%	5.74%	2.06%	2.74%	-3.76%	5.39%	-0.03%	0.46%	2.68%	2.44%	3.12%	4.67%	0.13%	1.08%	3.3%	3.36%	3.79%	14%	–
NS(=O)(=O)c1cccc(-c2ccc3c(NC(=O)C4CC4)n[nH]c3c2)c1	1.71%	-1.17%	1.45%	0.87%	1.78%	-1.94%	6.01%	-0.55%	-0.78%	0.83%	1.36%	2.96%	3.42%	2.16%	3.65%	-1.18%	-0.6%	1.01%	3.15%	–
COc1cc2ncn(-c3cc(O[C@@H](C)c4ccccc4Cl)c(C(N)=O)s3)c2cc1OC	-0.13%	2.39%	4.14%	0.19%	2.21%	-0.46%	1.56%	0.33%	0.86%	0.71%	2.08%	4.47%	8.19%	-0.84%	5.29%	2.62%	3.36%	3.02%	6.38%	2.25%
CN1CCC(C(=O)Nc2n[nH]c3nnc(-c4ccccc4)cc23)CC1	5.97%	8.86%	29.4%	1.11%	3.61%	7.11%	21.4%	1.34%	2.3%	1.91%	2.52%	7.11%	33.9%	7.12%	31.9%	4.83%	9.37%	79.5%	85.7%	–
Fc1cccc(COc2ccc(Nc3ncnc4sc(-c5cccs5)cc34)cc2Cl)c1	0.05%	0.35%	2.13%	0.55%	1.81%	-0.81%	0.5%	1.58%	1.69%	0.66%	-0.15%	1.88%	6.51%	1.39%	2.06%	-1.01%	1.17%	1.69%	6.14%	1.97%
NC(=O)c1cccc(Nc2nccc(Nc3cccc4[nH]ncc34)n2)c1	23.7%	-0.82%	5.05%	1.84%	14.1%	0.2%	0.3%	1.19%	27.8%	0.15%	8.54%	3.35%	22.1%	5.54%	28.3%	-1.74%	7.45%	8.87%	42.1%	8.67%
Cc1cccc(-c2n[nH]cc2-c2ccc3ncccc3n2)n1	-2.25%	-0.55%	2.39%	-0.23%	0.38%	-3.86%	0.55%	-0.31%	3.44%	0.37%	-3.14%	1.27%	6.72%	-0.18%	4.09%	0.1%	4.03%	0.39%	1.15%	-0.14%
O=C1NC(=O)C(c2ccc(Cl)cc2)=C1Nc1ccc(Cl)c(C(=O)O)c1	1.13%	0.08%	-0.02%	0.36%	1.75%	4.89%	5.18%	-0.15%	1.55%	1.39%	4.58%	3.92%	17.2%	3.26%	8.51%	-2.12%	-1.19%	21.4%	72.1%	–
